Assay results: PubChem BioAssay (Tox21)
A structure can be active in one record and inactive in another. Calls of active or inactive are those of the source. Unless noted, calls come from the whole dose curve; as a rule, active = well fitted curve in the direction sought with a large enough effect in the repeat runs; inconclusive = weak or mixed curves; inactive = no such curve, though single readings can be large; an effect the other way counts as inactive or inconclusive.

How the values were obtained:
[1] = qHTS assay for small molecule agonists of the p53 signaling pathway (AID 651631; calls by dose curve; note: nearly all actives have a fitted effect of over 15% in size)
Procedure, shortened: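 p53RE-bla HCT-116 cells; compounds 16 h, 37 °C; LiveBLAzer B/G FRET substrate 2 h RT; fluorescence intensity read-out, qHTS format.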

[2] = qHTS assay for small molecules that induce genotoxicity in human embryonic kidney cells expressing luciferase-tagged ATAD5 (AID 651632); note: nearly all actives have a fitted effect of over 15% in size
Procedure, shortened: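 Luminescence read-out: after 16 hr compound exposure at 37C, ATAD5-luciferase HEK293T cells received Amplite, 30 min RT, then CCD imaging. A rise in signal marks genotoxic stress.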

[3] = qHTS assay for small molecule agonists of the p53 signaling pathway - cell viability (AID 651633; calls by dose curve;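 note: p53RE-bla HCT reporter cells with a stable beta-lactamase p53 reporter; nearly all actives have a fitted effect of over 30% in size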)
Procedure, shortened: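 p53RE-bla cells were treated with compound for 16 hours at 37 C. Cytotoxicity was then measured as CellTiter-Glo luminescence after 30 min at room temperature.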

[4] = qHTS assay for small molecules that induce genotoxicity in human embryonic kidney cells expressing luciferase-tagged ATAD5 - cell viability (AID 651634; calls by dose curve; note: nearly all actives have a fitted effect of over 25% in size)
Procedure, shortened: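 HEK293T ATAD5-luc cells, 2,000/well; compound 15.5 hr, 37C/5% CO2; CellTiter-Fluor 30 min, 37C; fluorescence read.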

[5] = qHTS assay for small molecule disruptors of the mitochondrial membrane potential - cell viability (AID 720634; calls by dose curve;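 note: human HepG2 liver cancer cells; nearly all actives have a fitted effect of over 20% in size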)
Procedure, shortened: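 Luminescence from CellTiter-Glo (ATP content) gave viability in HepG2 cells, read in the same wells as the MMP dye assay after 1 hr compound exposure at 37 C.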

[6] = qHTS assay for small molecule disruptors of the mitochondrial membrane potential (AID 720635); note: potency is the fitted concentration of half-maximal effect
Procedure, shortened: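 HepG2 cells exposed to compound 1 hr at 37C, then Mito-MPS dye 30 min. Ratio read of aggregate (540/590 nm) versus monomer (490/535 nm) fluorescence.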

[7] = qHTS assay to test for compound auto fluorescence at 590 nm (red) in HepG2 cells (AID 720674)
Procedure, shortened: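 Seeding: 2,000 HepG2 cells/well, MEM/10% FBS, overnight 37 C. Dosing: compound vs DMSO. Incubation: 1 hr, 37 C, 5% CO2. Read: fluorescence 540 ex/590 em, Rose Bengal sodium as red reference.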

[8] = qHTS assay to test for compound auto fluorescence at 535 nm (green) in HepG2 cells (AID 720675)
[9] = qHTS assay to test for compound auto fluorescence at 460 nm (blue) in HEK293 cells (AID 720678)
Procedure, shortened: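 HEK293, 2,000 cells/well, 10% dialyzed FBS; attach 4-5 hr 37C; pin compound or DMSO; o/n 37C/5% CO2; fluorescence 405/460 nm; triamterene-equivalent units.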

[10] = qHTS assay to test for compound auto fluorescence at 590 nm (red) in HEK293 cells (AID 720679)
Procedure, shortened: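 Intensity at 540nm excitation and 590nm emission is reported as Rose Bengal sodium-equivalent autofluorescence. Measurements followed overnight exposure (37C, 5% CO2) of HEK293 cells, 2,000 per well, to 23 nL compound.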

[11] = qHTS assay to test for compound auto fluorescence at 535 nm (green) in HEK293 cells (AID 720680)
[12] = qHTS assay to test for compound auto fluorescence at 460 nm (blue) in HEK293 cell free culture (AID 720681)
Procedure, shortened: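 Compounds were added to cell-free DMEM with 10% FBS and fluorescence read directly. The blue channel used 405 nm excitation and 460 nm emission, with triamterene as the reference fluorophore.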

[13] = qHTS assay to test for compound auto fluorescence at 535 nm (green) in HEK293 cell free culture (AID 720682)
Procedure, shortened: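 Cell-free medium (DMEM, 10% FBS) receives compound or DMSO by pintool. Plate read directly at Ex 485/Em 535 nm. Signal converted to fluorescein equivalency.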

[14] = qHTS assay to test for compound auto fluorescence at 590 nm (red) in HEK293 cell free culture (AID 720683)
Procedure, shortened: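 Cell-free wells of DMEM with 10% FBS received compound, and intrinsic fluorescence was read at excitation/emission 540/590 nm. Values expressed as equivalence to Rose Bengal sodium.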

[15] = qHTS assay to test for compound auto fluorescence at 590 nm (red) in HepG2 cell free culture (AID 720684)
Procedure, shortened: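 Auto fluorescence equivalency versus Rose Bengal sodium, red channel Ex/Em 540/590 nm; compounds in cell-free MEM/10% FBS; DMSO vehicle control.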

[16] = qHTS assay to test for compound auto fluorescence at 460 nm (blue) in HepG2 cell free culture (AID 720685)
Procedure, shortened: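 Cell-free plates of MEM plus 10% FBS received 23 nL compound or DMSO vehicle; blue-channel (405/460 nm) intensity scored against triamterene as reference fluorophore.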

[17] = qHTS assay to test for compound auto fluorescence at 535 nm (green) in HepG2 cell free culture (AID 720686)
[18] = qHTS assay to test for compound auto fluorescence at 460 nm (blue) in HepG2 cells (AID 720687)
Procedure, shortened: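 HepG2 cells in MEM with 10% FBS, attached overnight at 37 C, were exposed to compound or DMSO for 1 hr at 37 C, 5% CO2. Blue fluorescence was read at 405/460 nm, with triamterene as reference fluorophore.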

[19] = biological target: Glucocorticoid receptor (Homo sapiens) (UniProt P04150); experiment: qHTS assay to identify small molecule agonists of the glucocorticoid receptor (GR) signaling pathway (AID 720691; active = well fitted activation curve with a large enough effect in the signal ratio in the repeat runs, not every such curve was filed as active; inconclusive = weak or mixed curves, or effect the other way; inactive = no such curve, though single readings can be large or run the other way; the % refers to the signal ratio); conditions: GR-bla HeLa, beta-lactamase reporter ratio, 18 h
Chain of Glucocorticoid receptor (Homo sapiens) (P04150 whole entry, looked up): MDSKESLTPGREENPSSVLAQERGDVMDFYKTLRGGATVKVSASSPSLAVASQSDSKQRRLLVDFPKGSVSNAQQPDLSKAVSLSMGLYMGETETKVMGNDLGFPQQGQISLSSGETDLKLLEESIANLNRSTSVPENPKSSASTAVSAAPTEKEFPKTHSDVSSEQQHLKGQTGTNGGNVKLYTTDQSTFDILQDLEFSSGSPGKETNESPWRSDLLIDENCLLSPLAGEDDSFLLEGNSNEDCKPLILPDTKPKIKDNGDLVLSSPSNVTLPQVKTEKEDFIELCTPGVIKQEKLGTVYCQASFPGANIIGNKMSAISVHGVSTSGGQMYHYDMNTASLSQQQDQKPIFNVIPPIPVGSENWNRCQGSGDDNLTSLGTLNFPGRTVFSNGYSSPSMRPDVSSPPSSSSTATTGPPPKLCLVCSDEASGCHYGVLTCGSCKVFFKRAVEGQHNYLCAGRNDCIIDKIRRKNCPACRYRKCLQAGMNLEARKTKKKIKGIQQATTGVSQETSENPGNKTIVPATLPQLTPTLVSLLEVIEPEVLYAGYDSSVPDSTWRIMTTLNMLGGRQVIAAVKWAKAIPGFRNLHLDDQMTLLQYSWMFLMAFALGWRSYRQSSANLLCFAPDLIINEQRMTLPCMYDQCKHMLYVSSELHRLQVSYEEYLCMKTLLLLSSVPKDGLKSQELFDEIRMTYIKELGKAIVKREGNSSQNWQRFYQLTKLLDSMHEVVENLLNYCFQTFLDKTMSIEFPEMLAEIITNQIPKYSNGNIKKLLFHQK
Procedure, shortened: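 HeLa GR-bla reporter line; cells pre-incubated 4 h, compound in DMSO 18 h at 37 C; LiveBLAzer B/G FRET substrate 2 h RT; fluorescence intensity read-out.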

[20] = biological target: Glucocorticoid receptor (Homo sapiens) (UniProt P04150); experiment: qHTS assay to identify small molecule antagonists of the glucocorticoid receptor (GR) signaling pathway (AID 720692; active = well fitted inhibition curve with a large enough effect in the signal ratio in the repeat runs, not every such curve was filed as active; inconclusive = weak or mixed curves, or effect the other way; inactive = no such curve, though single readings can be large or run the other way; the % refers to the signal ratio)
Procedure, shortened: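 Read-out: beta-lactamase FRET substrate fluorescence, 2 h at room temperature, in HeLa cells stably carrying a GRE-driven bla reporter. Compounds were co-incubated with 5 nM dexamethasone agonist (final) for 18 h at 37 C.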

[21] = activation: at 62.4 µM (top of the series)
% is set by controls: 0 for no effect and ±100 for the full control effect.

CCC(O)c1ccccc1 (centres undefined)
inactive: Potency [1] | Potency [2] | Potency [3] | Potency [4] | Potency [5] | Potency [6] | outcome [7] | Potency [8] | Potency [9] | outcome [10] | outcome [11] | Potency [12] | outcome [13] | outcome [14] | outcome [15] | Potency [16] | Potency [17] | Potency [18] | Potency [19, 21] | Potency [20]

C1CCc2nnnn2CC1
inactive: Potency [1] | Potency [2] | Potency [3] | Potency [4] | Potency [5] | Potency [6] | outcome [7] | Potency [8] | Potency [9] | outcome [10] | outcome [11] | Potency [12] | outcome [13] | outcome [14] | outcome [15] | Potency [16] | Potency [17] | Potency [18]

COc1c(O)cc2c(c1O)[C@@H]1O[C@H](CO)[C@@H](O)[C@H](O)[C@H]1OC2=O
inactive: Potency [1] | Potency [2] | Potency [3] | Potency [4] | Potency [5] | Potency [6] | outcome [7] | Potency [8] | Potency [9] | outcome [10] | outcome [11] | Potency [12] | outcome [13] | outcome [14] | outcome [15] | Potency [16] | Potency [17] | Potency [18] | Potency [19, 21] | Potency [20]

CC(=O)OCC(=O)[C@@]1(O)CC[C@H]2[C@@H]3CCC4=CC(=O)CC[C@]4(C)C3=CC[C@@]21C
inactive: Potency [1] | Potency [2] | Potency [3] | Potency [4] | Potency [5] | Potency [6] | outcome [7] | Potency [8] | Potency [9] | outcome [10] | outcome [11] | Potency [12] | outcome [13] | outcome [14] | outcome [15] | Potency [16] | Potency [17] | Potency [18] | Potency [19, 21]

CS(=O)(=O)c1ccc([C@@H](O)[C@@H](COC(=O)CN)NC(=O)C(Cl)Cl)cc1
inactive: Potency [1] | Potency [2] | Potency [3] | Potency [4] | Potency [5] | Potency [6] | outcome [7] | Potency [8] | Potency [9] | outcome [10] | outcome [11] | Potency [12] | outcome [13] | outcome [14] | outcome [15] | Potency [16] | Potency [17] | Potency [18]

OCl
inactive: Potency [1] | Potency [2] | Potency [3] | Potency [4] | Potency [5] | Potency [6] | outcome [7] | Potency [8] | Potency [9] | outcome [10] | outcome [11] | Potency [12] | outcome [13] | outcome [14] | outcome [15] | Potency [16] | Potency [17] | Potency [18] | Potency [19, 21]

O=P(O)(O)C(O)(Cn1ccnc1)P(=O)(O)O
inactive: Potency [1] | Potency [2] | Potency [3] | Potency [4] | Potency [5] | Potency [6] | outcome [7] | Potency [8] | Potency [9] | outcome [10] | outcome [11] | Potency [12] | outcome [13] | outcome [14] | outcome [15] | Potency [16] | Potency [17] | Potency [18] | Potency [19, 21]

CC(C)(COP(=O)(O)OP(=O)(O)OC[C@H]1O[C@@H](n2cnc3c(N)ncnc32)[C@H](O)[C@@H]1OP(=O)(O)O)C(O)C(=O)NCCC(=O)NCCS (some centres undefined)
inactive: Potency [1] | Potency [2] | Potency [3] | Potency [4] | Potency [5] | Potency [6] | outcome [7] | Potency [8] | Potency [9] | outcome [10] | outcome [11] | Potency [12] | outcome [13] | outcome [14] | outcome [15] | Potency [16] | Potency [17] | Potency [18]

Oc1ccc(Cl)c2c1CCC2
active: Potency [6] 24.8 µM
inactive: Potency [1] | Potency [2] | Potency [3] | Potency [4] | Potency [5] | outcome [7] | Potency [8] | Potency [9] | outcome [10] | outcome [11] | Potency [12] | outcome [13] | outcome [14] | outcome [15] | Potency [16] | Potency [17] | Potency [18] | Potency [19, 21]

CN1C(C(=O)Nc2ccccn2)C(=O)c2sc(Cl)cc2S1(=O)=O (centres undefined)
inactive: Potency [1] | Potency [2] | Potency [3] | Potency [4] | Potency [5] | outcome [7] | Potency [8] | Potency [9] | outcome [10] | outcome [11] | Potency [12] | outcome [13] | outcome [14] | outcome [15] | Potency [16] | Potency [17] | Potency [18]
active: Potency [6] 8.41 µM

Cc1c(O)c(=O)ccn1C
inactive: Potency [1] | Potency [2] | Potency [3] | Potency [4] | Potency [5] | Potency [6] | outcome [7] | Potency [8] | Potency [9] | outcome [10] | outcome [11] | Potency [12] | outcome [13] | outcome [14] | outcome [15] | Potency [16] | Potency [17] | Potency [18] | Potency [19, 21] | Potency [20]

O=C1c2c(O)cccc2[C@H]([C@@H]2O[C@H](CO)[C@@H](O)[C@H](O)[C@H]2O)c2cc(CO)cc(O)c21
inactive: Potency [1] | Potency [2] | Potency [3] | Potency [4] | Potency [5] | Potency [6] | outcome [7] | Potency [8] | Potency [9] | outcome [10] | outcome [11] | Potency [12] | outcome [13] | outcome [14] | outcome [15] | Potency [16] | Potency [17] | Potency [18] | activation ([19]; at 62.4 µM (top of the series)) -0.87% | Potency [20]
active: activation [19, 21] 14.2% [inconclusive]
